# Experimental data reported in PubChem BioAssay AID588493 (Sanford-Burnham Center for Chemical Genomics, 2011).
# The whole screen tested about 360,000 compounds, of which about 2,100 (0.58%) were called active. The sample holds actives, similar compounds and a random draw of the others, so the mix is not that of the screen. A number with no mark means an inactive call.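 How the source made its calls: active means inhibition at 20 µM, scaled to each plate's controls, above about 33% (limit read from the data); inactive means the rest.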
# Biological target: 26S proteasome non-ATPase regulatory subunit 14 (Homo sapiens) (UniProt O00487)
# Sequence (O00487 whole entry, looked up): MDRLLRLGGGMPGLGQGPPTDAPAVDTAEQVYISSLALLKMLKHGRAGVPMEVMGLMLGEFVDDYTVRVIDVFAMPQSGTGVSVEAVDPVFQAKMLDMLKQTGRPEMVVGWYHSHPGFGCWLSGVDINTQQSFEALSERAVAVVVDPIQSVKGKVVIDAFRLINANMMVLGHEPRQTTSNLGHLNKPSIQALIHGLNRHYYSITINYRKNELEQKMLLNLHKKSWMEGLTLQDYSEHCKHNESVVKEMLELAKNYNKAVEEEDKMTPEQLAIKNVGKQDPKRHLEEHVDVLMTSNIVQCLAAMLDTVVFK
# Assay: inhibition of 26S proteasome subunit Rpn11 – biochemical, fluorescence polarization, uHTS, primary screen (AID 588493)
# Conditions: human 26S proteasome, Ub4-pepOG fluorescence polarization; at 20 µM; hits give high values; 20S core pre-blocked with epoxomicin
row,Compound,inhibition
1,CCOC(=O)NN1C(=O)c2ccccc2NC1c1ccccc1O (stereo not given),-5.9%
2,O=C(N/N=C\c1cccc(Br)c1)c1ccccc1-n1cccc1,23.2%
3,C=CC[n+]1c(-c2ccc(C)cc2)csc1NNC(=O)Nc1ccccc1,42.6% (active)
4,CN(C)CCOc1cccc(Br)c1,-7.4%
5,CCOc1ccc(NC(=O)c2cccc3c2C(=O)N(CC2CCCO2)C3)cc1 (stereo not given),-0.9%
6,CCCC1C(c2ccccc2)C(C#N)(C#N)C2(C#N)CC1(N)NC2=O (stereo not given),3%
7,Cc1ccc(S(=O)(=O)N2C[C@H]3C(=O)C[C@@H](c4cccc5ccccc45)N(S(=O)(=O)c4ccc(C)cc4)[C@H]3C[C@H]2c2ccc(Cl)cc2)cc1,-1.4%
8,CN1CCNC(=O)C1CC(=O)N1CC=C(c2ccc(F)cc2)CC1 (stereo not given),-2.3%
9,CS(=O)(=O)c1ccc2c(c1)SC1=NC(=O)/C(=C/c3ccco3)C(=N)N12,76.1% (active)
10,Cc1ccc(CSCC2Nc3ccc(C(=O)N4CCN(c5ccc(F)cc5)CC4)cc3NC2=O)cc1 (stereo not given),109% (active)
11,COc1ccc(CC(N)c2csc(NC(=O)Nc3ccc(C(C)C)cc3)n2)cc1 (stereo not given),2.4%
12,O=C1c2ccccc2S(=O)(=O)c2cc(N3CCN(c4ccccn4)CC3)ccc21,40.2%
13,COC1=C/C(=C/c2c(N)n3nc(CC(=O)N4CCOCC4)sc3nc2=O)C=CC1=O,46.9% (active)
14,Nc1nnc(SCCN2C(=O)c3ccccc3S2(=O)=O)s1,-2.1%
15,NC(=O)COc1ccc(/C=N/NC(=O)C2CCCN2S(=O)(=O)c2ccc(Cl)cc2)cc1 (stereo not given),-4.1%
16,Cc1ccc(N=Cc2c(O)cc(C)oc2=O)c(C)c1,40.7% (active)
17,Cc1csc(=O)n1CCC(=O)OCC(=O)Nc1ccc(N2CCOCC2)cc1,-1.7%
18,O=C(NCc1ccco1)C1CCCN(S(=O)(=O)c2ccccc2)C1 (stereo not given),-4.7%
19,C=CCn1c(-c2ccccc2OCC)n[nH]c1=S,-4.4%
20,CCCNC(=O)C1(C)CCN(C(=O)c2ccccc2OC(F)(F)F)C1 (stereo not given),-2.7%
21,Cc1ccc(Nc2nc(N)nc(CSc3nnc(C)s3)n2)cc1,-0.4%
22,O=C(COC(=O)c1cc(=O)[nH]c2ccccc12)Nc1nc(-c2cccc(Br)c2)cs1,1.7%
23,C=CC1=C(C(=O)O)N2C(=O)[C@@H](NC(=O)/C(=N\OCC(=O)O)c3csc(N)n3)[C@H]2SC1,-0.3%
24,O=C1Nc2ccc(Br)cc2/C1=N/N=C/C1=C(N2CCOCC2)C(=C\c2ccccc2)/CC1,8%
25,Cc1nc2ccccc2n1C(=O)N1CCOCC1,58.5% (active)
